From PubChem BioAssay
TWEAK-Fn14 inh: inhibitors of TWEAK-Fn14 signaling, primary screen, luciferase reporter cells, uHTS. TWEAK-stimulated Fn14 reporter cells, luciferase luminescence, 8 h. 360,000 compounds, 2% hits. inhibition, % at 10 µM; in the data active = inhibition above about 50%
TROY signal inh: inhibitors of TROY-driven NF-kB signaling, primary screen, Q293 LMP1-TROYcd cells, NF-kB luciferase, uHTS. Q293 LMP1-TROYcd NF-kB luciferase reporter, 4 h. inhibition, % at 10 µM. 360,000 compounds, 0.98% hits. AID 1347056, 2019;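 active = compounds whose plate-normalised and pattern-corrected inhibition of the luciferase reporter signal at the single screening dose is 50% or more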
LGR2 antag: inhibitors of bursicon-induced LGR2 CRE-luciferase signal, primary screen, cell-based, HEK293, CRE-luciferase reporter, bursicon stimulation; bursicon-stimulated, 4 h; Drosophila bursicon receptor LGR2 (rickets); inhibition, % at 9.99 µM; 380,000 compounds, 0.35% hits;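 active = drop in luminescence signal, shown as inhibition above about 50% in the replicate tests, limit read from the data, passing the limit was not always enough; inconclusive = probably only some replicates passing the limit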;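 note: agonist challenge used bursicon conditioned medium at about half maximal strength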
EWS-Fli block: EWS/Fli-driven NR0B1 reporter inhibitors, primary screen, A673 cells, NR0B1 luciferase, luminescence, MLPCN library; AID 651661, 2012; viability-normalised; inhibition, % at 12.6 µM; 350,000 compounds, 0.67% hits;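 active = mean inhibition of at least 50% after viability correction, with every replicate also passing that limit; inconclusive = mean reaches 50% but only one of two replicates passes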;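 note: firefly luciferase signal divided by Alamar Blue viability fluorescence both relative to DMSO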
LMP1 NFkB inh: EBV LMP1-driven NF-kappaB luciferase reporter inhibitors, primary screen, cell-based, luminescence, single point; inhibition, % at 12.5 µM; 350,000 compounds, 0.69% hits; LMP1-induced NF-kappaB luciferase reporter cells; AID 504558, 2011; in the data active = inhibition above about 41%; inconclusive = no clear call, values can overlap the other calls;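 note: 0% = neutral control wells and 100% = reference inhibitor control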
* hit, by the source's call; ? = inconclusive; / = no result given; ! = not active in a repeat. In the library only some 2.6% were active in any assay of this set; here they are far more common.

SMILES	TWEAK-Fn14 inh	TROY signal inh	LGR2 antag	EWS-Fli block	LMP1 NFkB inh
CCN(CC)S(=O)(=O)c1ccc(Cl)c(NC(=O)COC(=O)c2cc(-c3ccccc3Cl)nc3ccccc23)c1	110*	95*	13	22	-5
Cc1cc(C(=O)COC(=O)c2ccc(O)cc2)c(C)n1CC1CCCO1 (configuration not stated)	50	62*	/	-45	-15
COc1ccc(-c2noc(CCC(=O)O)n2)cc1	17	4	15	/	0
C[C@@H]1CN([C@H](C)CO)C(=O)c2cc(NC(=O)Nc3ccccc3)ccc2O[C@@H](C)CCCCO[C@@H]1CN(C)S(=O)(=O)c1cn(C)cn1	/	/	-5	-10	/
Cc1ccc(CNc2ccc3c(c2)ncn3C(C)(C)C)cc1	8	63*	-55	-118	-31
CCCN(C)C[C@H]1OCCCC[C@@H](C)Oc2ccc(NC(=O)CCC(F)(F)F)cc2C(=O)N([C@@H](C)CO)C[C@H]1C	/	/	-4	2	/
COCC(=O)N1CCCCN2[C@H](C1)[C@H](c1ccc(-c3cccc(C)c3)cc1)[C@@H]2CO	/	/	6	-1	/
c1ccc(-c2nnsc2-c2ccccc2)cc1	-20	16	-13	7	0
O=C1C=C(NCc2ccccc2)CCC1	5	6	-4	0	2
COc1ccc(Cc2nnc(N/N=C/c3ccc(O)cc3)[nH]c2=O)cc1OC	26	10	33	/	61*
CN(C)S(=O)(=O)c1ccc(C(=O)NCc2ccccc2)cc1	-2	-16	/	/	8
CC(C)c1ccc(C(O)Cc2nc3ccccc3n2C)cc1 (configuration not stated)	31	49	-47	-56	-6
COc1cc2cc(-c3ccc(OC)c(OC)c3C)nc(N)c2cc1OC	-12	13	0	52*	/
Cc1ccc(CSc2nc(N)cc(=O)[nH]2)cc1	-6	6	3	-6	3
COc1ccc(CN2C[C@H](O)COC[C@@H]3O[C@@H](CC(=O)NCCN4CCCC4)CC[C@H]32)cc1	/	/	0	-6	/
CC(=O)/C(N=Nc1cc2c(c([N+](=O)[O-])c1C)C(C)(C)CC2(C)C)=C(\C)O	96*	81*	/	19	/
Oc1ccc(Oc2ccc3c(C(F)(F)F)cc(C(F)(F)F)nc3n2)cc1	39	38	/	/	48*
CCCNC(=O)N1[C@@H](CO)[C@H](c2ccc(C3=CCCC3)cc2)[C@@H]1CNC(C)=O	/	/	3	-3	/
C[C@@H]1CN([C@H](C)CO)C(=O)c2cc(NC(=O)Nc3ccc(C(F)(F)F)cc3)ccc2O[C@H]1CN(C)S(=O)(=O)c1cccs1	42	33	5	-6	-1
CCCNC(=O)Nc1ccc2c(c1)OC[C@H](C)N(C(=O)C1CC1)C[C@H](C)[C@@H](OC)CN(C)C2=O	/	/	4	20	/
Cc1c(N=Cc2ccc(O)c(Br)c2)cccc1[N+](=O)[O-]	18	-3	3	6	47*
CN(C(=O)CSc1cccc[n+]1[O-])c1ccccc1	-7	11	2	2	-6
C[C@@H]1CCCCO[C@@H](CN(C)CC2CCCCC2)[C@H](C)CN([C@H](C)CO)C(=O)c2cc(NC(=O)Nc3ccc(C(F)(F)F)cc3)ccc2O1	/	/	10	76*	/
O=C(CCNc1cccc(F)c1)c1cc2ccccc2o1	-1	-39	-38	-7	46*
CC(C)Oc1ccccc1/C=N/Nc1ccccc1[N+](=O)[O-]	7	82*	-8	-14	-15
SMILES	TWEAK-Fn14 inh	TROY signal inh	LGR2 antag	EWS-Fli block	LMP1 NFkB inh
COc1ccc(NC(=O)N(C)C[C@@H]2OCCCC[C@H](C)Oc3ccc(NC(=O)c4ccncc4)cc3C(=O)N([C@H](C)CO)C[C@@H]2C)cc1	/	/	3	-5	/
Cc1ccccc1CN(C)C1CCN(C)CC1	110*	22	5	-1	10
CC(C)NC(=O)N(C)C[C@@H]1OCCCC[C@H](C)Oc2ccc(NS(=O)(=O)c3ccc(Cl)cc3)cc2C(=O)N([C@H](C)CO)C[C@@H]1C	/	/	3	-9	/
C[C@H]1CCCCO[C@@H](CN(C)Cc2ccncc2)[C@@H](C)CN([C@@H](C)CO)C(=O)c2cc(NS(=O)(=O)c3ccc(F)cc3)ccc2O1	/	/	10	-2	/
Cc1cccc(CCNc2nc3ccc(C)cc3n3cnnc23)c1	74*	73*	-59	-80	-3
CS(=O)(=O)c1ncc(Cl)c(C(=O)Nc2ccc(N3CCOCC3)cc2)n1	-12	22	/	/	35
O=C(C[C@H]1CC[C@H](NC(=O)c2ccncc2)[C@@H](CO)O1)Nc1ccccc1	/	/	-6	-3	/
Cc1ccc(SC(C)c2nc(-c3ccccc3)no2)cc1 (configuration not stated)	-5	-43	/	/	59*
C[C@H]1CN([C@@H](C)CO)C(=O)c2cc(NC(=O)C3CC3)ccc2O[C@H]1CN(C)S(=O)(=O)c1cccs1	/	/	-12	-12	/
O=C(O)CSc1cc(NS(=O)(=O)c2ccc(Br)cc2)c2ccccc2c1O	98*	-15	1	-7	2
CN(C)c1ccc(-c2nc3ccccn3c2/N=C/c2ccc(Br)cc2)cc1	65*	22	?	28	38
C[C@@H](NC(=O)[C@H]1[C@H](CO)[C@H]2Cn3c(cccc3=O)[C@H]2N1Cc1ccncc1)c1ccccc1	/	/	-13	3	/
COc1cc(C2C3=C(COC3=O)OC(C)(C)Oc3cc4c(cc32)OCO4)cc(OC)c1OC (configuration not stated)	-5	17	-17	54*	1
CC1=NN(c2cccc(C(=O)O)c2)C(=O)/C1=C\C=C/c1ccccc1	91*	54*	?	46	/
Cc1sc2ncnc(N3CCC(C(=O)NNC(=O)COc4cccc(C(F)(F)F)c4)CC3)c2c1C	56*	50	-5	4	6
COc1ccc(CN(C)C(=O)c2cccc(NC(=O)CC3SC(N4CCCCC4)=NC3=O)c2)c(OC)c1 (configuration not stated)	74*	49	28	17	?
CC(=O)Nc1ccc(S(=O)(=O)N2CCCC2)cc1	-1	-17	-12	-5	71*
N/C(=N\OC(=O)c1ccccc1Cl)c1ccc(Cl)cc1	32	16	/	/	-61
O=C(NCCc1cccs1)c1ccc(Cl)cc1	59*	3	10	10	9
Cc1ccc(CNC(=O)C2CC(c3cc(C(F)(F)F)cc(C(F)(F)F)c3)=NO2)o1 (configuration not stated)	3	-2	2	54*	-4
O=C(CCN1CCCCC1)N[C@@H]1CC[C@@H](CCn2cc(-c3cccc(F)c3)nn2)O[C@@H]1CO	/	/	-33	6	/
Cc1nn(-c2ccccc2)c(C)c1/C=N/NC(=O)c1cc(C(C)(C)C)[nH]n1	-1	-7	4	/	0
CO[C@@H]1CN(C)C(=O)c2ccc(NC(C)=O)cc2OC[C@@H](C)N(C(=O)C2CC2)C[C@H]1C	/	/	13	1	/
COc1ccc(-c2c(C)nn3c(N)c(C#N)cnc23)cc1OC	50*	-6	/	-22	-6
